Source: PubChem BioAssay (National Center for Advancing Translational Sciences (NCATS))
BAZ2B block: qHTS Assay for Inhibitors of BAZ2B; actives 4.4% (n = 360,000); AlphaScreen BAZ2B-H3K14Ac peptide displacement; AID 504333, 2011; Bromodomain adjacent to zinc finger domain protein 2B (Homo sapiens), Q9UIF8; Potency, µM (doses to about 114 µM), most hits filed as inhibitors; further: nearly all actives have a fitted effect of over 60% in size
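AlphaScreen displacement of biotin-H3(5-23)K14Ac peptide (50 nM final) from BAZ2B (50 nM final) in PBS pH 7.4, 0.01% Tween-20; complex preformed 30 min RT, then compounds (top 110 uM) 30 min RT, beads 20 min dark.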
JMJD2A Tudor inh: qHTS Assay for Inhibitors of JMJD2A-Tudor Domain | Lysine-specific demethylase 4A (Homo sapiens), O75164 | AlphaScreen JMJD2A-Tudor / H3K4me3 peptide binding | Potency, µM (top dose mostly 114 µM), usual class: inhibitors | actives 4.4% (n = 390,000) | AID 504339, 2011; further: nearly all actives have a fitted effect of over 50% in size
GLS inhibitor: qHTS for Inhibitors of Glutaminase (GLS) | Potency, µM (top dose mostly 45.5 µM), hits mostly inhibitors | GLS enzymatic activity, qHTS titration | AID 624170, 2012 | Glutaminase kidney isoform, mitochondrial (Homo sapiens), O94925 | actives 0.21% (n = 410,000)
Target sequence (O94925 whole entry, looked up, canonical isoform): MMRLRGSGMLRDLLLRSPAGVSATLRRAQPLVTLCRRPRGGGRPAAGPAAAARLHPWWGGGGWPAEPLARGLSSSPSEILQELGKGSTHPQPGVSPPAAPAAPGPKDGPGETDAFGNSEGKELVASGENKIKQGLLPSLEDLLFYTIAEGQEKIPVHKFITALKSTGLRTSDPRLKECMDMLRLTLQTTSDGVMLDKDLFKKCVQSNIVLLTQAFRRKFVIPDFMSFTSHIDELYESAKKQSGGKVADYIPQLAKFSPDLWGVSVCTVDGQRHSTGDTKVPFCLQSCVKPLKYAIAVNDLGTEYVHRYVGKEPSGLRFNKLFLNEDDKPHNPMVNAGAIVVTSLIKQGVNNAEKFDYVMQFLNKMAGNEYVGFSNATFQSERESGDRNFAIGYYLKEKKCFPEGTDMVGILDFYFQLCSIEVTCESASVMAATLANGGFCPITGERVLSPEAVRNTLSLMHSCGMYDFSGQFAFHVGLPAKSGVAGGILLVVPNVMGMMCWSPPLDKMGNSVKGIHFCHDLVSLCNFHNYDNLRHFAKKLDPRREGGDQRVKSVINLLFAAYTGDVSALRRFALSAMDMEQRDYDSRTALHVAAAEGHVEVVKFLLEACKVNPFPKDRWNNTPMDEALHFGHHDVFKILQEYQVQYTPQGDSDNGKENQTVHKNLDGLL
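Human kidney-isoform GLS in 45 mM KH2PO4 pH 8.2, 0.02% Tween-20, with compound, started with 1mM L-Glutamine (added stock). Glutamate oxidase/HRP/Amplex red coupled fluorescence read at start and after 30 min at RT.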
G9a block: qHTS Assay for Inhibitors of Histone Lysine Methyltransferase G9a; Potency, µM (titrated, usually from 102 µM), most hits filed as inhibitors; G9a H3K9 monomethylation, AlphaScreen, 2 h; actives 8.8% (n = 350,000); Histone-lysine N-methyltransferase EHMT2 (Homo sapiens), Q96KQ7; further: nearly all actives have a fitted effect of over 75% in size
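Chemiluminescent proximity detection of H3K9 monomethylation, read after 10 min bead incubation in the dark. Reaction: 20 nM G9a, 500 nM biotin-H3K9 peptide, 20 uM SAM cofactor, 2 h, room temperature, following 15 min enzyme-compound preincubation.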
HP1b chromo inh: HTS for Inhibitors of HP1-beta Chromodomain Interactions with Methylated Histone Tails; Chromobox protein homolog 1 (Homo sapiens), P83916; AlphaScreen HP1-beta / biotin-H3K9me3 peptide binding; Potency, µM (doses to about 114 µM), actives largely listed as inhibitors; actives 0.56% (n = 390,000); AID 540317, 2011; further: nearly all actives have a fitted effect of over 70% in size
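AlphaScreen: HP1-beta (50 nM) preformed 30 min with biotin-H3(1-18)K9me3 peptide (50 nM) in PBS pH 7.4, 0.01% Tween-20. Compound added for 30 min at RT, then streptavidin donor/nickel chelate acceptor beads (10 ug/mL) for 30 min.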
Large screens that a line does not name were inactive. Hits are enriched below; roughly 10% of the tested compounds scored in any of these assays. The call rests on the fitted dose curve; in most records, active means well fitted curve in the direction sought with a large enough effect; inconclusive means small, poorly fitted or top-dose-only effect, or another doubt; inactive means no such curve, though single readings can be large; an effect the other way counts as inactive or inconclusive.

CC(=O)N(CC1CCCO1)c1nnc(-c2ccccn2)s1 (centres undefined)	BAZ2B block 50µM, G9a block 56µM
C[C@H]1CN([C@@H](C)CO)C(=O)Cc2cc(NC(=O)C3CC3)ccc2O[C@H]1CN(C)Cc1ccc(Oc2ccccc2)cc1	JMJD2A Tudor inh inconclusive (no result: BAZ2B block, G9a block)
CC1(C)C=C2C(=NN(c3ccccc3)C(N)=C2C#N)CO1	G9a block 6.3µM
CC(C)CC[n+]1ccccc1/C=C/c1ccc(N(C)C)cc1	G9a block 32µM
COc1ccc(/C=C\c2onc(C)c2S(=O)(=O)N2CCC(C(=O)Nc3ccc(Cl)cc3)CC2)cc1	none (no result: BAZ2B block)
Cc1csc(NC(=O)c2cc(-c3ccco3)nc3ccccc23)n1	BAZ2B block inconclusive, JMJD2A Tudor inh inconclusive, GLS inhibitor inconclusive, HP1b chromo inh inconclusive
COC(=O)[C@H](CC(C)C)NCc1cccc(CN[C@@H](CC(C)C)C(=O)OC)c1	none
CC(C)CC(=O)Nc1cccc(-c2nc3ccccc3[nH]2)c1	none
CCN(c1ccccc1)c1cc2ccccc2c(=O)[nH]1	JMJD2A Tudor inh 18µM, GLS inhibitor inconclusive, G9a block inconclusive
CC1=NN(c2ccccc2)C(=O)/C1=C\N(O)c1ccccc1	JMJD2A Tudor inh inconclusive (no result: G9a block)
CCN(C(=O)COC(=O)c1cc(C)n(-c2ccc(F)cc2)c1C)C1CCS(=O)(=O)C1 (centres undefined)	BAZ2B block inconclusive, G9a block 50µM
CCSc1nc(N)c(C#N)c(-c2ccccc2Cl)c1C#N	G9a block 16µM
O=C(O)CCCN1C(=O)/C(=C/C=C/c2ccco2)SC1=S	BAZ2B block 3.98µM, JMJD2A Tudor inh 5.62µM, HP1b chromo inh 14.1µM
Cc1ccc(-c2csc3ncn(-n4c(C)ccc4C)c(=O)c23)o1	BAZ2B block inconclusive, JMJD2A Tudor inh inconclusive, G9a block 10µM
Cc1c(/C(O)=C2\C(=O)C(=O)N(CCN(C)C)C2c2cccs2)cnn1-c1ccccc1 (centres undefined)	G9a block 20µM
CN1CCC(N(C)C(=O)COc2ccccc2-c2ccccc2)CC1	none
CCN1C(C)=C(C)S/C1=C1\SC(=S)N(C2CCCCC2)C1=O	none
CCc1[nH]c(=O)[nH]c1C(C)S(=O)(=O)c1ccc(C)cc1 (centres undefined)	G9a block 1.6µM, HP1b chromo inh inconclusive
O=S(=O)(c1ccc2c(c1)OCCO2)N1CCN(S(=O)(=O)c2cc(F)c(F)cc2F)CC1	none (no result: BAZ2B block, GLS inhibitor, G9a block, HP1b chromo inh)
O=C1N(CCCl)c2ccc(Br)cc2C12OCCO2	none (no result: G9a block)
Cc1cc(C(N)=O)c2ccccc2n1	none (no result: BAZ2B block)
CCOc1ccccc1Nc1nc(-c2cccc(Cl)c2)c2c(n1)-c1ccccc1OC2	BAZ2B block inconclusive, JMJD2A Tudor inh 56.2µM, G9a block 25.1µM
COc1ccccc1CCNC(=O)CCCn1c(=O)c2cccn2c2cccnc21	none
CCOc1ccc(OCC(=O)NCCS(=O)(=O)N2CCN(c3ccccc3F)CC2)cc1	none
N#Cc1c(NC(=S)NC(=O)C2CCCC2)sc2c1CCCCC2	G9a block 35.5µM
COc1ccc(C(=O)Oc2ccc3oc(=O)sc3c2)cc1	G9a block inconclusive
Cc1ccc(C)c(NC(=O)CN(C)C(=O)c2ccc(-c3ccc(Cl)cc3)o2)c1	none
Cc1ccc(NC(=O)C2(C)CCN2CCc2ccccc2)cc1 (centres undefined)	none (no result: BAZ2B block, JMJD2A Tudor inh, G9a block, HP1b chromo inh)
Oc1ccccc1C=NN=C1c2ccccc2-c2ccccc21	JMJD2A Tudor inh 16µM, HP1b chromo inh 45µM (no result: BAZ2B block, G9a block)
O=C(O)c1cccc(-n2c(O)c(C=C3N=c4ccccc4=N3)sc2=S)c1	JMJD2A Tudor inh inconclusive, G9a block 50µM
C=CCN1C(=O)c2ccc(C(=O)OCC(=O)Nc3ccc(S(N)(=O)=O)cc3)cc2C1=O	G9a block 50.1µM
C#CCOCCOCCOCCNc1nc(N2CCN(C(=O)Cn3cc(CCO)nn3)CC2)nc(N2CCN(C(=O)[C@H]([C@@H](C)O)n3cc(CCCCN)nn3)CC2)n1	G9a block 79µM
Cn1c(=O)c(C#N)c(-c2ccc(F)cc2)c2cc(C(=O)c3cc(Cl)cc(Cl)c3O)cnc21	BAZ2B block 35µM, JMJD2A Tudor inh 45µM, G9a block inconclusive, HP1b chromo inh inconclusive
Cc1cc(CNC(=O)CC2C(=O)NCCN2CC(c2ccccc2)c2ccccc2)on1 (centres undefined)	none (no result: G9a block)
CCOC(=O)c1[nH]c2ccc(Br)cc2c1NC(=O)CCN1CCCCC1	none (no result: JMJD2A Tudor inh, GLS inhibitor, HP1b chromo inh)
O=C(c1ccc(-c2ccc([N+](=O)[O-])cc2)o1)N1CCCCCCC1	BAZ2B block 39.8µM, JMJD2A Tudor inh 56.2µM, HP1b chromo inh inconclusive
CC(C)CC(=O)Nc1ccc(Nc2ccccc2)cc1	BAZ2B block inconclusive, G9a block 20µM
Nc1nonc1-n1nnc(C(=O)N/N=C/c2ccccn2)c1-c1ccccc1	BAZ2B block inconclusive, JMJD2A Tudor inh inconclusive
C[C@H]1CN([C@@H](C)CO)C(=O)CCCn2cc(nn2)CO[C@@H]1CN(C)C(=O)Oc1ccccc1	none (no result: BAZ2B block, JMJD2A Tudor inh, G9a block, HP1b chromo inh)
C=CCN1C=CC=C/C1=C1\SC(=S)N(C)C1=O	BAZ2B block inconclusive, G9a block inconclusive, HP1b chromo inh inconclusive
CCn1c2c(c(=O)n3ncc(C(=O)N4CCN(c5ccc(Cl)cc5)CC4)c13)CN(Cc1ccc(OC)cc1)CC2	none
CCOc1ccccc1NCc1cc(=O)oc2cc(C)ccc12	JMJD2A Tudor inh inconclusive, G9a block 45µM
Cc1sc2ncn(CC(=O)N3CCN(c4ccccc4)CC3)c(=O)c2c1S(=O)(=O)N1CCC(C)CC1	none
